Source: PubChem
PERK inhibitor = human PERK inhibition, primary cell-based screen; hit rate 0.17% among 220,000; Q9NZJ5; inhibition, % at 5.6 µM; AID 1416; CHO PERK-DD fusion, SEAP luminescence translation reporter;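 active means inhibition above the mean inhibition of all tested compounds plus 3 SD, set separately per screening campaign, cut at about 2.9% in these data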;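 further: PERK kinase domain activated by AP20187 dimerizer at 100 nM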
Target sequence (Q9NZJ5 whole entry, looked up, the tested form may be a part): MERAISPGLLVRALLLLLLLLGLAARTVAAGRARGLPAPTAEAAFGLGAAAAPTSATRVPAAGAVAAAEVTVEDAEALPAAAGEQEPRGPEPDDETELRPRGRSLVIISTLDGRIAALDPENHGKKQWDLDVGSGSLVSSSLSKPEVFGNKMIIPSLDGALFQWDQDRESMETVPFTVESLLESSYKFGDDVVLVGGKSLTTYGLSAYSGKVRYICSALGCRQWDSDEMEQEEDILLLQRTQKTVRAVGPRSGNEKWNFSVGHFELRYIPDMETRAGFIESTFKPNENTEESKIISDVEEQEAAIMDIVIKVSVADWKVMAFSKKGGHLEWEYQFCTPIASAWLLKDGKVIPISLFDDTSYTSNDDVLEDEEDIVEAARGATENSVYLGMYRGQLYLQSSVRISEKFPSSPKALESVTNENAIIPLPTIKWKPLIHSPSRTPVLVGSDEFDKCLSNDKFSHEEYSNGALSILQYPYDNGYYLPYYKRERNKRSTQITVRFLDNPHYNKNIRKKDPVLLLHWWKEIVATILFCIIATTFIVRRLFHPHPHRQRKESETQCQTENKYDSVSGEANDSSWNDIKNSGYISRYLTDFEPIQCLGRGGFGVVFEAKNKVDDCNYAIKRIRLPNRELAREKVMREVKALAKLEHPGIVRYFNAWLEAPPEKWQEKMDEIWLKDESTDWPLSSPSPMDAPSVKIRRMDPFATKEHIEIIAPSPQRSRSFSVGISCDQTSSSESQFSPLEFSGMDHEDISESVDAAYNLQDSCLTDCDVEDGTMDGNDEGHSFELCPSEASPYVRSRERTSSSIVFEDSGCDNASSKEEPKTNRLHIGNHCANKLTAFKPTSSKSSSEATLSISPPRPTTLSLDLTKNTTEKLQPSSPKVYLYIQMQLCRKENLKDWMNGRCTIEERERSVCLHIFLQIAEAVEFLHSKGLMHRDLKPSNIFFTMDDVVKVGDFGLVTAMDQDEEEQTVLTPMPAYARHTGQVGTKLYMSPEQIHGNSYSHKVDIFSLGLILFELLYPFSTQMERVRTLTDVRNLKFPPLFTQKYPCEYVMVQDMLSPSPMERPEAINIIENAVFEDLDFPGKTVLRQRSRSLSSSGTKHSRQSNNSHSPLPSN
Arbovirus anti = arbovirus infection inhibition | inhibition, % at 10 µM | hit rate 0.37% among 200,000 | arbovirus infection cell-based antiviral screen; in the data active means inhibition above about 30%
ROMK mod = modulators of human ROMK potassium channel; P48048; Tet-inducible ROMK, thallium flux fluorescence; actives lie on both sides; B-score at 10 µM; hit rate 2% among 130,000;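 active means signal ratio slope over the read window, or its plate-corrected B-score, at least 3 SD from the plate mean, either direction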;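 further: B-score of the F/F0 ratio slope over 7 to 12 s after thallium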
WT yeast gro inh = growth inhibition of WT yeast, mitochondrial fusion screen. mitochondrial fusion phenotypic screen, WT strain. inhibition, % at 10 µM. hit rate 2.1% among 190,000; in the data active means inhibition above about 58%; tested in S. cerevisiae
Numbers stand for hits; – = inactive; · = no result given. Rows were chosen to be rich in hits. Some 3.3% of all compounds tested hit in one or more screens of this group.

SMILES	PERK inhibitor	Arbovirus anti	ROMK mod	WT yeast gro inh
Cc1nn(CCCC(=O)Nc2sc3c(c2C#N)CCC3)c(C)c1[N+](=O)[O-]	–	–	·	–
O=C(O)CC/C(=N/NC(=O)c1cn(-c2ccccc2)nc1-c1ccccc1)C(=O)O	–	–	–	–
COc1ccc(NC(=O)CSCc2ccccc2C)cc1	–	–	–	–
O=C(Nc1ccccc1)C1=C[C@@H](c2ccc(C(F)(F)F)cc2)C[C@@H](OCc2ccc(CO)cc2)O1	–	–	·	63
O=C(CCCSc1ccccc1)Nc1nc(-c2ccccn2)cs1	–	–	–	69
Cc1ccnc(Nc2nc(-c3c(C)nc4sccn34)cs2)c1	–	–	·	81
COCc1ccc(CN2CCc3c([nH]c4ccccc34)C2CC(C)C)o1 (centres undefined)	–	–	–	–
c1ccc(-c2csc3ncnc(NCCCN4CCOCC4)c23)cc1	–	43	–	–
CC(=O)c1sc(N2C(=O)c3oc4ccccc4c(=O)c3C2c2ccc(C)o2)nc1C (centres undefined)	·	–	·	–
CN(NC(=S)Nc1ccc(OC(F)F)cc1)C(=S)Nc1ccc(OC(F)F)cc1	–	–	·	65
CON/C=N/C(=S)Nc1ncc(C(F)(F)F)cc1Cl	–	–	5.4	–
Cc1ccc(OCC(=O)NNC(=S)NC(=O)C(C)(C)C)c(Br)c1	–	–	–	84
CCN(CC)C(=S)NC(=O)c1ccc(OC)c(Br)c1	–	–	4.6	–
CCn1c(NC(=O)c2ccc(F)cc2)c2ccccc2nc1=O	–	–	·	58
CC(C)Cn1c(N)c(C(=O)COC(=O)CC23CC4CC(CC(C4)C2)C3)c(=O)n(C)c1=O	–	–	–	85
O=C(O)c1cccc(-n2cccc2/C=C2/NC(=O)N(c3ccc(Cl)cc3)C2=O)c1	–	32	–	–
Cc1ccccc1CSCC(=O)Nc1ccccc1-c1ccccc1	–	–	–	74
CC1=C(C(=O)OCc2ccccc2)C(c2ccsc2)C(C#N)=C(N)O1 (centres undefined)	–	–	–	–
COC(=O)Cn1nc(-c2ccc(C)cc2)c2ccccc2c1=O	–	–	–	64
C=CCc1c(C)[nH]c2c(OC)cccc2c1=S	–	–	–	67
CSC1=NC2C(N1)N(C)C(=O)N2C (centres undefined)	–	–	–	–
O=C(CNc1ccc(Br)cc1)c1ccc(O)cc1	–	–	–	–
O=c1oc(-c2cccs2)nc2scc(-c3cccs3)c12	–	71.0	–	–
CNC(=O)COc1ccc(S(=O)(=O)Nc2ccc(OC)cc2)cc1	3.6	–	–	–
COc1ccc(NC(=O)C(=O)NNC(=O)C(C)Oc2ccc(Cl)cc2Cl)cc1 (centres undefined)	–	–	4.8	–
SMILES	PERK inhibitor	Arbovirus anti	ROMK mod	WT yeast gro inh
Cc1onc(-c2ccccc2Cl)c1C(=O)OCC(=O)N1CCCc2ccccc21	–	–	·	–
O=C(Nc1ccc(N2CCCC2)c(Cl)c1)c1ccc([N+](=O)[O-])o1	–	–	–	86
COc1cccc(-c2nnc(SCC(=O)N3CC(C)CC(C)C3)o2)c1 (centres undefined)	–	–	·	–
CN(C)/C=C(/C#N)C(=O)c1cccc(Oc2ccc(C(C)(C)C)cc2)c1	–	–	–	65.2
CCn1c(SCC(=O)N/N=C/c2ccc(C)o2)nnc1-c1ccc(C)cc1	–	–	–	–
Cc1cc(NC(=O)c2sccc2C)n(-c2nc3ccccc3[nH]2)n1	–	–	–	79
COc1cc(C=C2C(=O)OC(c3ccccc3)OC2=O)cc(Br)c1O (centres undefined)	–	–	–	–
Cc1ccc(Sc2cnn(-c3ccccc3)c(=O)c2Cl)cc1	–	–	–	76
COC(=O)c1cc(Cl)c(NC(=O)c2cc3ccccc3o2)cc1OC	–	–	·	–
CCOC(=O)c1nn(-c2ccc(F)cc2)c(=O)c2c(N)scc12	–	–	–	–
Cc1cc(C)c(C(=O)Nc2ccc(Br)c(C(F)(F)F)c2)c(C)c1	–	–	–	81
C=CCSc1nc2c(c(C3CC=CCC3)c1C#N)CCC2 (centres undefined)	–	–	·	61
COc1ccc(-c2nc(NC(=O)c3ccc(OCC(=O)N4CCOCC4)c(OC)c3)sc2C)cc1	–	45	–	–
Nc1c(CO)nnn1-c1ccccc1	–	–	–	–
Cc1nc(N(C)Cc2ccccc2)c2nnn(Cc3ccccc3)c2n1	–	–	–	80
